Assay outcomes deposited in PubChem by National Center for Advancing Translational Sciences (NCATS).
Compounds with a hit are over-represented: about 19% of the library has one in this group of screens.
DT40 TDP1 no CPT: qHTS for Inhibitors of human tyrosyl-DNA phosphodiesterase 1 (TDP1): qHTS in cells in absence of CPT. DT40 Tdp1-/- hTDP1 cells, no CPT, ATP luminescence, 48 h. Potency, µM (doses to about 46.2 µM), without a hit: at the top dose activity change, negative = growth inhibition, most hits filed as inhibitors. 15% of 420,000 active. AID 686978, 2013; further: nearly all actives have a fitted effect of over 55% in size
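Camptothecin absent (DMSO only). Human TDP1-complemented DT40 knockout cells, 400 cells/well, 37 °C for minimum 48 hr; ATP measured via CellTiter-Glo, 30 min dark incubation, luminescence.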
KB-V1 MDR tox: kills drug-selected multidrug resistant KB-V1 cells. KB-V1 MDR cells viability, CellTiter-Glo, 72 h. Potency, µM (series often up to 46.1 µM), hits mostly cytotoxic. 3.4% of 400,000 active; further: nearly all actives have a fitted effect of over 60% in size
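Readout: CellTiter-Glo luminescence, 10 min after addition. Cells: KB-V1 MDR subline, 72 h at 37 degrees C with compound. Analysis: corrected, normalized data fitted to concentration-effect curves.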
HT1080-NT tox: kills 2HG-producing HT-1080-NT fibrosarcoma cells; HT-1080-NT fibrosarcoma viability, CellTiter-Glo ATP luminescence, 48 h; 1.6% of 360,000 active; Potency, µM (doses to about 46.1 µM), for the others: at the highest dose activity, negative = less viability, usual class: cytotoxic;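 further: NT is the 2HG producing partner of a matched IDH1 knockdown line; 0% = DMSO-treated cells and -100% = media-only wells without cells; nearly all actives have a fitted effect of over 55% in size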
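Read-out is CellTiter-Glo luminescence after 10 minutes at room temperature, following 48 hours' compound treatment of HT-1080-NT cells (750 cells/well, RPMI, 5% FBS, 37 degrees C).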
KB-3-1 tox: KB-3-1 parental cell cytotoxicity | 1.4% of 400,000 active | KB-3-1 viability, CellTiter-Glo ATP luminescence, 72 h | AID 1347075 | Potency, µM (highest dose often 46.1 µM), usual class: cytotoxic; further: nearly all actives have a fitted effect of over 60% in size
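72 h, 37 °C compound treatment of KB-3-1 parental cells; CellTiter-Glo added, 10 min, luminescence read. Data corrected against DMSO-only plates and normalized before curve fitting.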
HT1080 IDH1KD tx: HT-1080 IDH1 knockdown cell toxicity (counter line) | AID 686971 | Potency, µM (doses to about 46.1 µM), inactives show at the top dose activity, negative = toxicity, usual class: cytotoxic | 2% of 360,000 active | HT-1080 IDH1 knockdown viability, ATP luminescence, 48 h;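 further: 0% = DMSO wells and -100% = cell-free medium wells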
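Luminescent ATP read-out (CellTiter-Glo, 10 min at room temperature) after 48 h compound exposure at 37 °C gave viability of IDH1-knockdown HT-1080 cells. Activity was normalised to DMSO and cell-free wells, then fitted as concentration-response curves.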
TDP1 cell CPT: growth inhibition of DT40 Tdp1-/-;hTDP1 cells with camptothecin (screen for TDP1 inhibitors); chicken DT40 Tdp1-/-;hTDP1 cells + 20 nM CPT, ATP luminescence, 48 h; Potency, µM (series often up to 46.2 µM), inactives show top-dose activity change, negative = growth inhibition, most hits filed as inhibitors; 12% of 420,000 active; further: nearly all actives have a fitted effect of over 55% in size
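Chicken DT40 Tdp1-/- cells complemented with human TDP1, 400 cells/well, exposed to compounds plus 20 nM camptothecin for at least 48 h at 37 C; viability read as ATP content by CellTiter-Glo luminescence.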
Active calls of the source: *; i = inactive; ? = inconclusive; · = no result given; [ ] = another dose, or the depositor's remark. The call rests on the fitted dose curve; in most records, active means well fitted curve in the direction sought with a large enough effect; inconclusive means small, poorly fitted or top-dose-only effect, or another doubt; inactive means no such curve, though single readings can be large; an effect the other way counts as inactive or inconclusive. Unless noted, on the % scale 0 is the no-effect control and ±100 the full control effect; potency means the concentration at half of the fitted maximal effect.

SMILES | DT40 TDP1 no CPT | KB-V1 MDR tox | HT1080-NT tox | KB-3-1 tox | HT1080 IDH1KD tx | TDP1 cell CPT
COc1cc2c(cc1NC(=O)COC(=O)CNC(=O)c1ccccc1)oc1ccccc12 | -18% | i | -4% | i | -7% | 1%
CCOC(=O)CCNC(=O)Nc1cc2nc(C)n(Cc3cccc(Cl)c3)c2nc1C | -18% | i | 15% | i | 25% | -1%
CCCN1C(=O)/C(=C/c2ccc(N3CCOCC3)cc2)NC1=S | 15µM* | ? | 11% | i | 17% | ?
CCc1cccc(NC(=O)CCS(=O)(=O)c2ccc3nc(C)sc3c2)c1 | ? | i | · | i | · | ?
CCOC(=O)N1CCN(Cc2ccc3c(c2)CN(C(=O)c2ccc(C#CC(C)(C)O)o2)CCO3)CC1 | 9.2µM* | · | · | · | · | ?
CC(C)n1c(=O)c2ccccc2n1S(C)(=O)=O | -13% | i | 14% | i | 8% | -1%
CCN1C(=O)/C(=C/c2ccc(N3CCCC3)cc2)NC1=S | 23µM* | i | -6% | i | -13% | 23µM*
Cc1ccc(SC2=C(N(C)C)C(=O)c3ccccc3C2=O)cc1 | 5.2µM* | i | ? | ? | ? | 4.6µM*
O=C(NCc1ccco1)c1ccccc1Br | ? | i | 8% | i | 2% | ?
CCOC(=O)c1c(C)n(C)c2ccc(O)c(CN(C)C)c12 | 18µM* | i | -17% | ? | -14% | 21µM*
COc1c2c(c(OC)c3ccccc13)[C@]1(OC2)O[C@H](CCO)C[C@H](O)[C@H]1O | 0% | i | 1% | i | 12% | -3%
CC(C)N(C(=O)[C@H]1CC(CC(=O)NC(C)(C)C)C(=O)N2CCc3c([nH]c4ccccc34)[C@]12C)C(C)C (stereo partly specified) | ? | i | -1% | i | -2% | ?
Cc1ccc(S(=O)(=O)N(C)C[C@@H]2OCc3cn(nn3)CCCC(=O)N([C@H](C)CO)C[C@H]2C)cc1 | 0% | i | 20% | i | 15% | -25%
Fc1cccc(Nc2c3c(nc4ccccc24)CCC3)c1 | 26µM* | ? | -6% | ? | -9% | ?
CCOc1ccc(CCN2C(=S)N([C@@H](CC(C)C)CN3CCCC3CN3C(=S)NC[C@@H]3Cc3ccccc3)C[C@@H]2CC(C)C)cc1 (stereo partly specified) | 16µM* | ? | ? | ? | ? | ?
Cn1c(-c2ccc(S(=O)(=O)N3CCCC3)cc2)csc1=Nc1ccc(Cl)c(Cl)c1 | 4.1µM* | · | · | · | · | 9.2µM*
CCOC(=O)c1cc(-c2ccccc2)n(-c2cccc(C(=O)Nc3cccc(F)c3)c2)c1C | ? | i | · | i | · | -110%
O=C(CSc1nc(-c2cccs2)nc2cc(=O)[nH]n12)Nc1ccccc1Cl | ? | i | · | i | · | -25%
COc1ccc(CNC(=O)c2cc(Nc3ccc(OC)cc3OC)nc3ccccc23)cc1 | ? | i | · | i | · | ?
COc1ccc(CCN2CC(C(=O)Nc3cc(F)ccc3F)CC2=O)cc1OC (stereo unspecified) | 3% | i | -1% | i | -11% | 5%
CCN(CC)C1=CC(=[N+]2CCCC2)CC(C)(C)C1 | 0.52µM* | i | ? | ? | ? | 0.52µM*
Cc1nn(-c2ccccn2)c2c1-c1nc(N3CCOCC3)ncc1CC2 | 23µM* | 18µM* | -3% | ? | 2% | 18µM*
CC(C(=O)NC1CCCc2ccccc21)N1C(=O)C2CCCCC2C1=O (stereo unspecified) | 14% | i | 8% | i | 4% | 3%
CC(OC(=O)/C=C/c1ccc2ccccc2n1)C(=O)Nc1ccc(S(N)(=O)=O)cc1 (stereo unspecified) | ? | i | -14% | i | ? | -26%
COc1cccc(CN2CCOc3ccc(C(O)c4cccnc4)cc3C2)c1 (stereo unspecified) | -1% | · | · | · | · | -1%[9.04 µM]
SMILES | DT40 TDP1 no CPT | KB-V1 MDR tox | HT1080-NT tox | KB-3-1 tox | HT1080 IDH1KD tx | TDP1 cell CPT
COC(=O)c1cccc(Nc2c3c(nc4ccccc24)CCC3)c1 | 10µM* | 18µM* | 21µM* | 21µM* | 16µM* | 7.3µM*
COc1cc(C(=C(CC(=O)O)C(=O)O)c2ccc3c(c2)OCO3)cc(OC)c1OC | -16% | i | 2% | i | 1% | 2%
CCOC(=O)N(NC(=O)C(O)(c1ccccc1)c1ccccc1)c1ccccc1 | 26µM* | i | 11% | i | 14% | -19%
C=CCc1ccc(OCC(O)CN2CCN(Cc3ccc(Cl)cc3)CC2)c(OC)c1 (stereo unspecified) | 21µM* | ? | 21µM* | 23µM* | 21µM* | ?
CCc1ccc(NC(=O)N(Cc2cn(CC)c3ccccc23)C2CCCCC2)cc1 | 12µM* | i | · | ? | · | 7.3µM*
COc1ccc(CN2C(=O)CN(S(C)(=O)=O)CC2(C)C(=O)NC(C)C)cc1 (stereo unspecified) | 1% | i | 11% | i | 10% | 23%
COC(=O)CCSc1cc(NCCOC(C)=O)c([N+](=O)[O-])c2nonc12 | 18µM* | i | 21µM* | i | ? | 11µM*
Cc1ccc(S(=O)(=O)c2nc(S(=O)(=O)c3ccc(C)cc3)c(NC(C)C)s2)cc1 | ? | i | · | i | · | 16µM*
CCc1nc2c(OCCc3cccc(OC)c3)cccn2c1N(C=O)Cc1ccc(OC)cc1 | ? | ? | -26% | i | -12% | 18µM*
COc1ncnc2c1oc1nc(C)c3c(c12)CC(C)(C)OC3 | ? | i | 2% | i | 11% | 5%
CCn1c(SCC(=O)Nc2ccccc2N2CCCCC2)nc2c1c(=O)n(C)c(=O)n2C | 16µM* | ? | 1% | i | -3% | 18µM*
O=C(N/N=C/c1cc([N+](=O)[O-])ccc1O)c1cccc2cc[nH]c12 | 4.1µM* | i | ? | ? | 9.2µM* | 6.5µM*
Cc1ccc(C)c(C(O)c2ncc(-c3ccc(C(F)(F)F)cc3)[nH]2)c1 (stereo unspecified) | ? | i | ? | i | ? | ?
COc1cc(-c2cnc3c(NC=O)cc(-c4ccc(N5CCN(C)CC5)cc4)cn23)cc(OC)c1OC | 3.7µM* | ? | -5% | ? | ? | 3.3µM*
COc1ccc(-c2oc3ccc(N4CCOCC4)cc3c2C#Cc2ccc(N)cc2)cc1 | 6.5µM* | ? | 16µM* | ? | 23µM* | 7.3µM*
